This is an account of results in PubChem BioAssay (NCI).

“And” between values parts separate entries of the source, which are not always exact repeats. Identical values can stand only once. This is part of a sample that, as a whole, favours compounds with a hit. Of some 83,000 tested, about 20% had one in any assay.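 For each line, cells grew in 96-well plates with the test compound present at a single concentration for 48 hours.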 The source made the active and inactive calls. The calls were made as follows: active = growth percent below 10; inactive = the rest.

Some test systems named below: RPMI-8226 leukemia; OVCAR-8 ovarian; OVCAR-5 ovarian; OVCAR-4 ovarian; SK-OV-3 ovarian; IGROV1 ovarian; OVCAR-3 ovarian; NCI/ADR-RES ovarian; T-47D breast; BT-549 breast; MDA-MB-435 melanoma; SW-620 colon; MCF7 breast; HCT-116 colon; HCC-2998 colon; KM12 colon; HS 578T breast; SR leukemia.
Common to all, as to experiment: NCI-60 one-dose screen, 48 h (100 = growth as untreated, 0 = no growth, -100 = all killed)
What all share (details): 10 µM unless noted

Regarding `CC[N+](CC)(CC(=O)Nc1c(C)cccc1C)Cc1ccccc1`, the growth was 74% (inactive) and 113% (inactive) with RPMI-8226 leukemia; 95.2% (inactive) and 105% (inactive) in the test on OVCAR-8 ovarian; 119% (inactive) and 99.1% (inactive) in the test with OVCAR-5 ovarian; 80.4% (inactive) and 105% (inactive) in the test with OVCAR-4 ovarian; 102% (inactive) and 107% (inactive) with SK-OV-3 ovarian; 85.4% (inactive) and 94.5% (inactive) in the test with IGROV1 ovarian. In addition, the growth in the test on OVCAR-3 ovarian is 104% (inactive) and 109% (inactive); in the test on NCI/ADR-RES ovarian it was 90.3% (inactive) and 102% (inactive); with T-47D breast, 86.9% (inactive) and 95.1% (inactive); with BT-549 breast it was 63.8% (inactive) and 106% (inactive); in the test on MDA-MB-435 melanoma it was 94.7% (inactive) and 99.3% (inactive); with SW-620 colon, 90.1% (inactive) and 97.1% (inactive). The growth is 95.7% (inactive) and 99.8% (inactive) with MCF7 breast; 97.3% (inactive) and 100% (inactive) in the test with HCT-116 colon; 102% (inactive) with HCC-2998 colon; 101% (inactive) and 88.9% (inactive) in the test with KM12 colon.

For `CN1CCN(CCC=C2c3ccccc3Sc3ccc(S(=O)(=O)N(C)C)cc32)CC1`, the growth in the test on RPMI-8226 leukemia is 26.4% (inactive) and 23.4% (inactive); in the test on OVCAR-8 ovarian, 83.8% (inactive) and 95.7% (inactive); in the test on OVCAR-5 ovarian, 80.1% (inactive); with OVCAR-4 ovarian, 80.6% (inactive) and 85.2% (inactive); with SK-OV-3 ovarian it was 87.7% (inactive) and 96.7% (inactive); with IGROV1 ovarian, 62.1% (inactive) and 58.2% (inactive). Also, the growth in the test on OVCAR-3 ovarian is 91.4% (inactive) and 71.7% (inactive); with HS 578T breast, 52.5% (inactive) and 65.4% (inactive); with NCI/ADR-RES ovarian, 74.7% (inactive) and 84.9% (inactive); in the test on T-47D breast, 77.4% (inactive); in the test with BT-549 breast, 67.9% (inactive) and 70% (inactive); with MDA-MB-435 melanoma it was 12.8% (inactive) and 6.78% (active). For the same molecule, the growth is 76.9% (inactive) and 74.2% (inactive) in the test on SW-620 colon; 41.2% (inactive) and 71.9% (inactive) with MCF7 breast; 39.5% (inactive) and 45.1% (inactive) in the test on HCT-116 colon; 13.9% (inactive) and 14.4% (inactive) with HCC-2998 colon; 68.7% (inactive) and 73.4% (inactive) in the test with KM12 colon.

As for `Cc1ccc(-c2noc(CC(=O)c3ccc([N+](=O)[O-])cc3)n2)cc1`, the growth is 98.1% (inactive) with SR leukemia; 100% (inactive) with OVCAR-8 ovarian; 102% (inactive) in the test on OVCAR-4 ovarian; 97.6% (inactive) in the test on SK-OV-3 ovarian; 104% (inactive) in the test on IGROV1 ovarian; 102% (inactive) in the test with OVCAR-3 ovarian. The growth is 99.8% (inactive) in the test with HS 578T breast; 104% (inactive) in the test with NCI/ADR-RES ovarian; 87.8% (inactive) in the test with T-47D breast; 103% (inactive) with BT-549 breast; 98.1% (inactive) with MDA-MB-435 melanoma; 102% (inactive) with SW-620 colon. Further, the growth was 98.2% (inactive) with MCF7 breast, 98.7% (inactive) with HCT-116 colon, 103% (inactive) in the test on HCC-2998 colon and 98% (inactive) in the test on KM12 colon.

Turning to `CCOc1ccc2nc3cc(N)ccc3c(N)c2c1`, the growth is 113% (inactive) and 86.4% (inactive) in the test on RPMI-8226 leukemia; 28.9% (inactive) and 29.6% (inactive) with OVCAR-8 ovarian; 94.1% (inactive) and 99.6% (inactive) in the test on OVCAR-5 ovarian; 56.6% (inactive) and 49.2% (inactive) in the test with OVCAR-4 ovarian; 61% (inactive) and 76.5% (inactive) in the test on SK-OV-3 ovarian; 69.9% (inactive) and 99.4% (inactive) in the test with IGROV1 ovarian. The growth with OVCAR-3 ovarian was 35.3% (inactive) and 22.8% (inactive); with NCI/ADR-RES ovarian, 88.4% (inactive) and 71.8% (inactive); in the test with T-47D breast it was 7.14% (active) and -4.55% (active); in the test with BT-549 breast, 35.7% (inactive) and -3.05% (active); in the test with MDA-MB-435 melanoma, 91.7% (inactive) and 98.2% (inactive); with SW-620 colon it was 46.1% (inactive) and 50% (inactive). Besides, the growth in the test on MCF7 breast is 16.8% (inactive); in the test on HCT-116 colon, 46.4% (inactive) and 29.6% (inactive); in the test on HCC-2998 colon it was 45.3% (inactive) and 46.1% (inactive); in the test on KM12 colon it was 45.1% (inactive) and 31.5% (inactive).

As for `OCCN1CCN(CCCN2c3ccccc3Sc3ccc(Cl)cc32)CC1`, the growth in the test with RPMI-8226 leukemia was 37.6% (inactive) and 68.9% (inactive); in the test with OVCAR-8 ovarian, 89.3% (inactive) and 107% (inactive); with OVCAR-5 ovarian it was 61.3% (inactive) and 90.7% (inactive); in the test on OVCAR-4 ovarian, 74.2% (inactive) and 69.8% (inactive); with SK-OV-3 ovarian, 70% (inactive) and 87.5% (inactive); with IGROV1 ovarian, 47.7% (inactive) and 57.8% (inactive). Besides, the growth with OVCAR-3 ovarian is 83% (inactive) and 81.5% (inactive); in the test with HS 578T breast it was 63.1% (inactive) and 72.3% (inactive); in the test with NCI/ADR-RES ovarian, 60.9% (inactive) and 76% (inactive); in the test on T-47D breast it was 66% (inactive) and 84.1% (inactive); with BT-549 breast, 59.1% (inactive) and 74.7% (inactive); in the test on MDA-MB-435 melanoma, -11.6% (active) and 26.5% (inactive). Also, the growth was 80.6% (inactive) and 83.8% (inactive) with SW-620 colon; 77.2% (inactive) with MCF7 breast; 35.1% (inactive) and 66.7% (inactive) with HCT-116 colon; 15.2% (inactive) and 70.6% (inactive) in the test with HCC-2998 colon; 71.4% (inactive) and 80.5% (inactive) with KM12 colon.

As to `OCc1ccccn1`, the growth in the test on SR leukemia was 96.9% (inactive); with OVCAR-8 ovarian, 108% (inactive); in the test on OVCAR-4 ovarian it was 113% (inactive); in the test with SK-OV-3 ovarian, 117% (inactive); in the test on IGROV1 ovarian it was 116% (inactive); with OVCAR-3 ovarian, 112% (inactive). In addition, the growth was 106% (inactive) in the test with HS 578T breast; 109% (inactive) in the test on NCI/ADR-RES ovarian; 107% (inactive) in the test with T-47D breast; 103% (inactive) in the test with BT-549 breast; 104% (inactive) in the test on SW-620 colon; 95.3% (inactive) in the test with MCF7 breast. Also, the growth was 104% (inactive) in the test on HCT-116 colon, 109% (inactive) in the test with HCC-2998 colon and 110% (inactive) in the test on KM12 colon.

Regarding `Cc1nn(-c2ccccc2)nc1C(=O)Nc1ccccc1C(=O)NCC1CC1`, the growth with RPMI-8226 leukemia was 92.9% (inactive) and 92% (inactive); with OVCAR-8 ovarian it was 95.8% (inactive) and 30.7% (inactive); with OVCAR-5 ovarian, 99.6% (inactive) and 86.8% (inactive); in the test with OVCAR-4 ovarian it was 106% (inactive) and 40.5% (inactive); in the test with SK-OV-3 ovarian, 99% (inactive) and 91% (inactive); in the test with IGROV1 ovarian it was 108% (inactive) and 33.7% (inactive). The growth is 133% (inactive) and 54.2% (inactive) in the test on OVCAR-3 ovarian; 127% (inactive) and 24.2% (inactive) in the test with HS 578T breast; 89.6% (inactive) and 41.4% (inactive) in the test on NCI/ADR-RES ovarian; 76.8% (inactive) and 28.7% (inactive) in the test on T-47D breast; 123% (inactive) and 84.8% (inactive) in the test with BT-549 breast; 104% (inactive) and 68.7% (inactive) with SW-620 colon. Moreover, the growth in the test on MCF7 breast is 81.1% (inactive) and 56.5% (inactive); in the test on HCT-116 colon it was 63.9% (inactive) and -13.4% (active); in the test on HCC-2998 colon, 102% (inactive) and 116% (inactive); with KM12 colon, 117% (inactive) and 93.9% (inactive).

As to `CC(=O)Oc1cc(C(=O)O)cc(OC(C)=O)c1OC(C)=O`, the growth in the test with RPMI-8226 leukemia was 96.7% (inactive) and 102% (inactive); in the test on OVCAR-8 ovarian, 103% (inactive) and 99.9% (inactive); with OVCAR-5 ovarian, 117% (inactive) and 94.9% (inactive); in the test on OVCAR-4 ovarian it was 109% (inactive) and 97% (inactive); with SK-OV-3 ovarian, 94.1% (inactive) and 102% (inactive); in the test with IGROV1 ovarian it was 130% (inactive) and 95.8% (inactive). Besides, the growth in the test with OVCAR-3 ovarian was 105% (inactive); in the test on HS 578T breast, 99.5% (inactive) and 112% (inactive); in the test with NCI/ADR-RES ovarian it was 103% (inactive) and 96.7% (inactive); in the test on T-47D breast, 101% (inactive) and 98.5% (inactive); with BT-549 breast, 110% (inactive) and 102% (inactive); with MDA-MB-435 melanoma, 116% (inactive) and 106% (inactive). In addition, the growth in the test on SW-620 colon was 103% (inactive) and 107% (inactive); in the test with MCF7 breast it was 102% (inactive) and 93% (inactive); with HCT-116 colon, 100% (inactive) and 90.3% (inactive); in the test with HCC-2998 colon it was 102% (inactive) and 100% (inactive); with KM12 colon it was 112% (inactive) and 106% (inactive).

On to `CC(C)(O)Cn1cc(-c2ccc3nc(OC4CC4)ccc3c2)c2c(N)ncnc21`, for which the growth with SR leukemia was 49.9% (inactive) and 21% (inactive); in the test with OVCAR-8 ovarian it was 90.2% (inactive) and 63.6% (inactive); in the test on OVCAR-5 ovarian, 84.7% (inactive) and 48.4% (inactive); in the test on SK-OV-3 ovarian it was 83.4% (inactive) and 57.9% (inactive); in the test with IGROV1 ovarian, 74% (inactive) and 42.2% (inactive); in the test with OVCAR-3 ovarian, 109% (inactive) and 69.8% (inactive). The growth in the test on HS 578T breast is 71.1% (inactive) and 31.9% (inactive); in the test on NCI/ADR-RES ovarian it was 94.9% (inactive) and 67.1% (inactive); in the test on T-47D breast, 47.6% (inactive) and 5.84% (active); in the test with MDA-MB-435 melanoma, 93.7% (inactive) and 61% (inactive); in the test with SW-620 colon, 97.4% (inactive) and 63.8% (inactive); with MCF7 breast it was 69.6% (inactive) and 39.6% (inactive). Moreover, the growth in the test with HCT-116 colon was 70.3% (inactive) and 52.4% (inactive); with HCC-2998 colon, 99.7% (inactive) and 89.4% (inactive); with KM12 colon it was 84.1% (inactive) and 56.8% (inactive).

For the molecule `COc1cc2nc(N3CCC[C@@H](NC(=O)C4COc5ccccc5O4)C3)nc(N)c2cc1OC` (some centres not stated), the growth in the test on RPMI-8226 leukemia was 95.2% (inactive) and 91.4% (inactive); in the test on OVCAR-8 ovarian, 100% (inactive) and 94.3% (inactive); in the test with OVCAR-5 ovarian it was 102% (inactive) and 97.1% (inactive); with OVCAR-4 ovarian it was 101% (inactive) and 95.4% (inactive); with SK-OV-3 ovarian, 105% (inactive) and 106% (inactive); in the test with IGROV1 ovarian, 105% (inactive) and 108% (inactive). For the same molecule, the growth in the test on OVCAR-3 ovarian was 105% (inactive) and 106% (inactive); in the test on HS 578T breast, 110% (inactive) and 109% (inactive); in the test on NCI/ADR-RES ovarian, 109% (inactive) and 106% (inactive); in the test with T-47D breast, 92.2% (inactive) and 90.3% (inactive); with BT-549 breast, 107% (inactive) and 113% (inactive); with MDA-MB-435 melanoma it was 96.9% (inactive) and 99.5% (inactive). Also, the growth with SW-620 colon is 100% (inactive) and 107% (inactive); in the test on MCF7 breast it was 100% (inactive) and 98.9% (inactive); in the test with HCT-116 colon, 95.9% (inactive) and 95.2% (inactive); with HCC-2998 colon, 104% (inactive) and 98.3% (inactive); in the test with KM12 colon, 104% (inactive) and 103% (inactive).
